Article PMC5540273 (PLoS ONE, 2017)

What was measured:
Settings in all cases: concentration: 1 μM, replicates: in singlicate; n = 1
[1] = tested on: CSNK1A1L
[2] = tested on: CSNK1A1
[3] = tested on: CSNK1D
[4] = tested on: CSNK1E
[5] = tested on: CSNK1G1
[6] = tested on: CSNK1G2
[7] = tested on: CSNK1G3
[8] = tested on: CSNK2A1
[9] = tested on: CSNK2A2
[10] = tested on: T1, CTK
T1 construct: gene MATK

[11] = tested on: DAPK1
[12] = tested on: DAPK2
[13] = tested on: DAPK3
[14] = tested on: T2, DCAMKL1
T2 construct: gene DCLK1

[15] = tested on: T3, DCAMKL2
T3 construct: gene DCLK2

[16] = tested on: T4, DCAMKL3
T4 construct: gene DCLK3

[17] = tested on: DDR1
[18] = tested on: DDR2
[19] = tested on: T5, DLK
T5 construct: gene MAP3K12

[20] = tested on: T6, DMPK2
T6 construct: gene CDC42BPG
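Further: KINOMEscan kinase panel screen.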

Compound	%Inh [1]	%Inh [2]	%Inh [3]	%Inh [4]	%Inh [5]	%Inh [6]	%Inh [7]	%Inh [8]	%Inh [9]	%Inh [10]	%Inh [11]	%Inh [12]	%Inh [13]	%Inh [14]	%Inh [15]	%Inh [16]	%Inh [17]	%Inh [18]	%Inh [19]	%Inh [20]
CC(C)(C)n1cnc2c(N)ncnc21 [SKF-97359]	16%	40%	0%	39%	0%	0%	2%	0%	0%	21%	78%	19%	0%	0%	0%	11%	0%	0%	31%	0%
Cc1cccc(-c2nc(Nc3ccc4ncsc4c3)c3ccccc3n2)n1 [GW867588]	0%	0%	0%	6%	0%	0%	0%	0%	18%	0%	0%	0%	23%	0%	7%	0%	0%	35%	0%	9%
CC(C)Oc1ccc2c(-c3ccnc(Nc4ccc(N5CCN(C)CC5)cc4)n3)cnn2n1 [GW696155]	0%	46%	37%	28%	28%	0%	19%	94.6%	98.9%	0%	97.9%	90.3%	99.6%	93.5%	91%	99.2%	45%	74%	89%	13%
CN(C1=C(c2ccccc2)C(=O)NC1=O)c1ccccc1 [SB-334860]	0%	0%	19%	17%	7%	0%	22%	1%	21%	0%	26%	0%	8%	19%	11%	0%	0%	4%	9%	12%
CN(C(=O)c1ccc(-c2cc(-c3c[nH]nc3-c3ccccn3)ccn2)cc1)C1CCOCC1 [GW810083]	8%	37%	29%	42%	5%	0%	0%	0%	0%	5%	11%	2%	0%	0%	0%	19%	0%	36%	14%	0%
COc1ccc(COc2cc(-n3cnc4ccccc43)sc2C(N)=O)cc1 [GSK1024304]	13%	0%	0%	30%	11%	5%	22%	4%	13%	0%	3%	10%	8%	0%	8%	0%	0%	0%	25%	7%
Cl.Nc1ncnc2occ(-c3ccc(NC(=O)Nc4cc(C(F)(F)F)ccc4F)cc3)c12 [SB-707548]	11%	10%	32%	25%	16%	0%	32%	0%	0%	4%	24%	14%	14%	17%	4%	0%	100%	98.3%	21%	24%
O=C1Cc2cc(Nc3nc(NCc4cccc(S(=O)(=O)C(F)(F)F)c4)ncc3C(F)(F)F)ccc2N1	0%	12%	0%	0%	11%	0%	0%	12%	5%	5%	0%	0%	0%	15%	0%	12%	0%	11%	33%	19%
[2H]C([2H])(c1cccc(C(F)(F)F)c1C)n1ccn2c(=O)nc(N3CCOCC3)cc12 [GSK2336394]	16%	0%	19%	12%	9%	0%	19%	0%	0%	0%	26%	0%	6%	8%	18%	21%	0%	0%	10%	0%
O=c1cc(N2CCOCC2)nc2n(Cc3cccc(C(F)(F)F)c3)ccn12 [GSK2297543]	16%	24%	17%	0%	13%	0%	8%	0%	9%	0%	0%	9%	10%	21%	10%	0%	0%	2%	0%	0%
CCn1cnc2c(N)ncnc21 [GW345098]	14%	28%	21%	55%	9%	0%	16%	12%	19%	51%	14%	5%	18%	7%	7%	25%	18%	0%	0%	9%
O=C(Nc1cccc(-c2nn3ncccc3c2-c2ccnc(Nc3cccc(C(F)(F)F)c3)n2)c1)c1c(F)cccc1F [GSK299495]	24%	0%	12%	82%	0%	0%	18%	0%	0%	0%	0%	0%	1%	13%	0%	4%	100%	56%	41%	92.6%
O=C(NCCCN1CCOCC1)c1cccc(Nc2nccc(Nc3ccc(Oc4ccccc4)cc3)n2)c1 [GW663929]	0%	0%	3%	0%	18%	0%	11%	10%	21%	11%	48%	35%	81%	38%	0%	3%	35%	50%	13%	16%
COc1cc(Nc2nccc(N3CCC(NC(=O)c4cccc(NC(C)=O)c4)C3)n2)cc(OC)c1OC (stereo not drawn) [GSK1379754]	4%	6%	0%	0%	4%	0%	8%	17%	65%	0%	0%	8%	19%	8%	21%	0%	0%	4%	62%	0%
O=c1cc(N2CCOCC2)nc2n(Cc3cccc(F)c3)ccn12 [GSK2297430]	18%	20%	15%	35%	9%	1%	13%	0%	0%	0%	0%	0%	0%	0%	0%	2%	0%	1%	23%	4%
Cn1cc(-c2ccc3c(c2)CCN3C(=O)Cc2ccccc2Cl)c2c(N)ncnc21 [GSK2608885]	0%	0%	11%	87%	25%	3%	20%	0%	8%	18%	0%	0%	5%	13%	1%	35%	100%	93.4%	6%	100%
CSc1ccc(-c2cc3ncnc(SCC(=O)O)c3s2)cc1	11%	21%	0%	0%	1%	0%	0%	22%	17%	14%	12%	0%	0%	0%	15%	8%	0%	8%	44%	0%
CNc1ncnc2[nH]ncc12 [SKF-18355]	0%	14%	0%	32%	0%	0%	11%	0%	3%	18%	7%	0%	0%	33%	15%	0%	0%	64%	11%	0%
